This note sets out measurements from PubChem BioAssay (NCATS).

The target of experiment [1] is Alpha-galactosidase A (Homo sapiens) (UniProt P06280). Kind of experiment: Counterscreen for Glucocerebrosidase Inhibitors: qHTS Assay for Human alpha-Galactosidase at pH 4.5 (AID 992). Further: 0% is about no effect. In short, it runs like this: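 Enzyme at 2 nM final was combined with compound (0.7 nM to 77 uM) and 80 uM 4-methylumbelliferyl alpha-D-galactopyranoside in 50 mM citric acid, 0.005% Tween-20, pH 4.5. After 20 min at room temperature, fluorescence was read (Ex 365/Em 440 nm); AC50 came from Hill fits.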
Chain of Alpha-galactosidase A (Homo sapiens) (P06280 whole entry, looked up): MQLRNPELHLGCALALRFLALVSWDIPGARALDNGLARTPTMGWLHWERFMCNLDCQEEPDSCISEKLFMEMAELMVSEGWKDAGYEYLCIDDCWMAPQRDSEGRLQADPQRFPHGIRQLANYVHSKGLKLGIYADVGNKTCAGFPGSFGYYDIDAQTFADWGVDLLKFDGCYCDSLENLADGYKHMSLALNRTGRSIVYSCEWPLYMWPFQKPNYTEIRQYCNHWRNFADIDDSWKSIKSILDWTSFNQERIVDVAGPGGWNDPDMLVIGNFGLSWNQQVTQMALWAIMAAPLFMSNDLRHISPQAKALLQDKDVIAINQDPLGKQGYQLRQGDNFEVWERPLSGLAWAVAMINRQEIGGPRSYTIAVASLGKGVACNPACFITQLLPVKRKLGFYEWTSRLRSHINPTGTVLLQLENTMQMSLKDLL

The target of experiment [2] is alpha-glucosidase (Oryza sativa, rice) (UniProt Q653V4). Kind of experiment: Counterscreen for Glucocerebrosidase Inhibitors: qHTS Assay for Rice alpha-Glucosidase at pH 5.0 (AID 997).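 Further: 0% = full activity with enzyme and -100% = basal without enzyme.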 Put shortly: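 Rice alpha-glucosidase (4 nM final) with 400 uM 4-methylumbelliferyl-alpha-D-glucopyranoside in citrate buffer pH 5.0, 20 min at room temperature, stopped at pH 10; fluorescence 365/440 nm, compounds 0.7 nM–77 uM, AC50 from Hill fits.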

A short description of experiment [3]: Validation of Assay for Modulators of Lamin A Splicing (AID 1459; active means well fitted curve in the direction sought with a large enough effect in the signal ratio; the % refers to the signal ratio;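 further: cells exposed to compound for two days before reading; 0% is about no effect; ratio rise marks activators and ratio drop marks inhibitors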). In short, it runs like this: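 Splicing correction is reported by an EGFP-containing lamin A minigene in stably transfected S3 HeLa cells, while DsRed2 controls for viability and nonspecific signal. Cells are exposed to compounds for 48 hrs before the GFP over RFP ratio is taken.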
Experiment [4] is described as follows: qHTS Assay for Lipid Storage Modulators (AID 1519; calls by dose curve; on activity change, negative = inhibition: on the % scale 0 is the no-effect control and ±100 the full control effect). Conditions: Drosophila S3 cells, BODIPY lipid droplet/cell ratio, laser cytometry, cells loaded with oleic acid; for activity change, negative = inhibition: at 57.5 µM (top of the series). In short, it runs like this:
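Cells seeded at 5,000 per well were treated with compounds over a concentration series and loaded with oleic acid (400 uM, as added). Lipid droplet fluorescence (488 nm excitation, 500-530 nm channel) was read by laser-scanning cytometry and normalized to 20 uM Triacsin C.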

The target of experiment [5] is DNA repair nuclease/redox regulator APEX1 (Homo sapiens) (UniProt P27695). Briefly: qHTS Validation Assay for Inhibitors of the Human Apurinic/apyrimidinic Endonuclease 1 (APE1) (AID 1705; further: potency means the concentration at half of the fitted maximal effect;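 on activity change, negative = inhibition: TAMRA fluorescence gain over two minutes as APE1 cuts a quenched THF abasic duplex; on the % scale 0 is the no-effect control and ±100 the full control effect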). Put shortly:
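Endonuclease activity of human APE1 is followed as dequenching when the enzyme incises a tetrahydrofuran abasic site in a short duplex labelled 5'-TAMRA/3'-BHQ-2 (50 nM final), after 15 min enzyme–compound preincubation at room temperature.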

Experiment [6] is described as follows: qHTS for differential inhibitors of proliferation of Plasmodium falciparum line 7G8 (AID 1815).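 Further: parasite growth measured after three days of incubation.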 Further: potency means the concentration at half of the fitted maximal effect.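 On activity change, negative = inhibition: plate controls were vehicle wells for no effect and reference inhibitor wells for full effect.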
The nature of experiment [7]: qHTS for differential inhibitors of proliferation of Plasmodium falciparum line GB4 (AID 1816).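 Further: parasite growth measured after 72 h incubation.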 Further: potency means the concentration at half of the fitted maximal effect.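 On activity change, negative = inhibition: 0% = vehicle DMSO and -100% = reference inhibitor.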 Conditions: Potency: Plasmodium falciparum GB4 proliferation inhibition.
Experiment [8] is described as follows: qHTS for differential inhibitors of proliferation of Plasmodium falciparum line 3D7 (AID 1876). Further: potency means the concentration at half of the fitted maximal effect.
Experiment [9] is described as follows: qHTS for differential inhibitors of proliferation of Plasmodium falciparum line D10 (AID 1877).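 Further: parasites grown with compound for 72 h before DNA staining.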 Further: potency means the concentration at half of the fitted maximal effect.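 On activity change, negative = inhibition: plate controls were vehicle wells for no effect and reference inhibitor wells for full effect.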
A short description of experiment [10]: Counterscreen for APE1 Inhibitors: Fluorescent Dye Displacement Validation Assay (AID 1707).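 Further: plate controls were ThO with dsDNA and no compound for no effect and ThO without dsDNA for full effect.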 Put shortly: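 Thiazole Orange displacement from dsDNA: 250 nM ThO with 50 nM TAMRA-labelled abasic-site (tetrahydrofuran) duplex in 50 mM Tris-HCl pH7.5, 50mM NaCl, 2 mM MgCl2, 0.01% Tween-20. Loss of endpoint fluorescence (ex 480 nm, em 540 nm) flags DNA binders.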

In experiment [11] the target is Endonuclease 4 (Escherichia coli (strain K12)) (UniProt P0A6C1). Briefly: Counterscreen for APE1 Inhibitors: qHTS Validation Assay for Inhibitors of Endonuclease IV (AID 1708). Further: on the % scale 0 is the no-effect control and ±100 the full control effect. In short, it runs like this:
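E. coli EndoIV at 2 nM final, preincubated 15 min at room temperature with compound, then 50 nM TAMRA/BHQ-2 THF abasic-site duplex added. Buffer: 50 mM Tris-HCl pH 7.5, 50 mM NaCl, 2 mM MgCl2, 1 mM DTT, 0.01% Tween-20. Kinetic fluorescence increase, third minus first read.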

Where [12] appears, read: measured here: cell count channel max response.
[13] abbreviates: measured here: lipid channel max response.

SMILES strings stand for the structures. “And” between values parts separate entries of the source, which are not always exact repeats. Equal entries are not always repeated. Inconclusive results are not listed. The source made the active and inactive calls. Unless noted, the call rests on the fitted dose curve; in most records, active means well fitted curve in the direction sought with a large enough effect; inconclusive means small, poorly fitted or top-dose-only effect, or another doubt; inactive means no such curve, though single readings can be large; an effect the other way counts as inactive or inconclusive.

Chain of DNA repair nuclease/redox regulator APEX1 (Homo sapiens) (P27695 whole entry, looked up): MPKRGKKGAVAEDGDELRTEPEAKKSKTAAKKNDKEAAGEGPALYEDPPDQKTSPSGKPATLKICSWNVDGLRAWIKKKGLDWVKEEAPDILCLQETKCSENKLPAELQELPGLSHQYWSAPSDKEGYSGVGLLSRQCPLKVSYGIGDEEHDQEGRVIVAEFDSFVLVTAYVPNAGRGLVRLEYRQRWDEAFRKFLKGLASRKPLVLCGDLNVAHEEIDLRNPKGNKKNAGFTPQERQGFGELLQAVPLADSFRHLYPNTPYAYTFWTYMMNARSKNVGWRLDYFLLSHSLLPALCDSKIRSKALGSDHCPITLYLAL

With `CCCCCCC/C=C\CCCCCCCCC(=O)O`, the compound was called inactive in [1], in [2] and in [3]. Besides, the activity change, negative = inhibition in experiment [4] is -0.534% (inactive). Further, the values for the max response in [4] (setting [12]) and in experiment [4] (setting [13]) were -11.1% and -10.7%, respectively. Moreover, in experiment [5], the Potency was 35.5 µM (active). Further, the Potency result in experiment [6], in [7], in experiment [8] and in experiment [9] was “inactive” each time.

Take `CCN(CC)CCCCCCCCOC(=O)c1cc(OC)c(OC)c(OC)c1`: the compound was classed as inactive in experiment [1], in experiment [2] and in experiment [3]. Besides, the activity change, negative = inhibition in experiment [4] was 0.792% (inactive). For the same compound, the figures for the max response in experiment [4] (setting [12]) and in experiment [4] (setting [13]) were 8.64% and 11.3%, respectively. In addition, the Potency entry in [5], in experiment [10] and in experiment [11] was “inactive” in each case. Besides, the Potency in experiment [6] is 7.08 µM (active); in [8], 5.62 µM (active).

`COc1cc(/C=C(\C#N)C(=O)c2ccc(O)c(O)c2)cc(I)c1O`: the compound was called inactive in experiment [1], in experiment [2] and in experiment [3]. Besides, the activity change, negative = inhibition in experiment [4] was -0.482% (inactive). The values for the max response in [4] (setting [12]) and in experiment [4] (setting [13]) were 28.4% and 26.2%, respectively. In addition, the Potency in [5] is 2.24 µM (active). Moreover, the Potency entry in [10] and in experiment [11] was “inactive” throughout.

Regarding `O=C(O)Cc1ccc(O)c(O)c1`, the compound was called inactive in experiment [1], in [2] and in [3]. In addition, the activity change, negative = inhibition in experiment [4] is -0.0553% (inactive). In addition, the max response was -16.6% in [4] (setting [12]) and -14.9% in experiment [4] (setting [13]). Further, in experiment [5], the Potency was 7.94 µM (active). Moreover, the Potency entry in [10], in experiment [11], in experiment [7], in experiment [8] and in experiment [9] was “inactive” each time.

As to `N=C(N)SCCN`, the compound was called inactive in experiment [1], in [2] and in [3]. For the same compound, the activity change, negative = inhibition in [4] is 1.32% (inactive) and 3.68% (inactive). Further, the max response in experiment [4] (setting [12]) is 9.1% and -2.48%; in [4] (setting [13]), 12% and 0.318%. The Potency entry in experiment [10] and in experiment [11] was “inactive” each time.

For `NC(Cc1cccc(-c2ccccc2CP(=O)(O)O)c1)C(=O)O` (stereo not given), in experiment [3], the outcome was inactive. Besides, the activity change, negative = inhibition in experiment [4] is 1.29% (inactive). Further, the max response in [4] (setting [12]) amounted to 44.3%; in [4] (setting [13]), 44.8%. Moreover, the Potency entry in experiment [5], in [10], in [6], in experiment [7], in experiment [8] and in experiment [9] was “inactive” each time.

Turning to `Oc1cc(O)c2c(c1)O[C@H](c1ccc(O)c(O)c1)[C@@H](O)C2`, the result in experiment [3] was inactive. In addition, the activity change, negative = inhibition in experiment [4] is 1.15% (inactive). The values for the max response in experiment [4] (setting [12]) and in experiment [4] (setting [13]) were -12.7% and -13.1%, respectively. The Potency result in experiment [10], in experiment [11], in experiment [6], in [7], in [8] and in experiment [9] was “inactive” in each case.

With `C=CCN1CCc2cc(O)c(O)cc2C(c2ccccc2)C1` (stereo not given), the result in experiment [3] was inactive. For the same compound, in experiment [4], the activity change, negative = inhibition is 0.997% (inactive). In addition, the max response in [4] (setting [12]) is -6.45%; in [4] (setting [13]) it was -5.19%. Besides, the Potency result in experiment [5], in experiment [10] and in experiment [11] was “inactive” each time. In addition, the Potency is 11.2 µM (active) in experiment [6], 12.6 µM (active) in experiment [7] and 11.2 µM (active) in experiment [9].

Take `O=C(O)c1cc2cc(F)ccc2[nH]1`: the compound was called inactive in experiment [1], in experiment [2] and in experiment [3]. In experiment [4], the activity change, negative = inhibition is 8.59% (inactive) and -0.743% (inactive). Besides, the max response in experiment [4] (setting [12]) was 14.4% and 31%; in experiment [4] (setting [13]) it was 24.2% and 29.2%. The Potency entry in experiment [5], in [11], in [8] and in [9] was “inactive” in each case.

On to `CN(C)CCC(c1ccc(Br)cc1)c1ccccn1` (stereo not given), for which the compound was called inactive in experiment [3]. Moreover, the activity change, negative = inhibition in experiment [4] is 0.401% (inactive). Further, the results for the max response in experiment [4] (setting [12]) and in experiment [4] (setting [13]) were 15.4% and 17.8%, respectively. Besides, the Potency result in experiment [5], in experiment [10], in [11], in experiment [8] and in experiment [9] was “inactive” in each case.

`O=c1[nH]c(=O)c2nc3ccccc3nc2[nH]1`: the outcome in experiment [1], in [2] and in experiment [3] was inactive. Besides, the activity change, negative = inhibition in experiment [4] is -0.305% (inactive). Further, the max response was -11.1% in experiment [4] (setting [12]) and -9.17% in experiment [4] (setting [13]). Moreover, the Potency result in experiment [5], in experiment [10], in experiment [11] and in experiment [7] was “inactive” in each case.
